LGR2 inh: inhibitors of bursicon-induced Drosophila LGR2 receptor cAMP signaling | inhibition, % at 9.99 µM | actives 0.35% (n = 380,000) | HEK293 LGR2, CRE-luciferase, bursicon-stimulated, 4 h;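 active = drop in luminescence signal, shown as inhibition above about 50% in the replicate tests, limit read from the data, passing the limit was not always enough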;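 also: agonist challenge used bursicon conditioned medium at about half maximal strength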
SENP8 block-1: inhibitors of human SENP8 protease | actives 0.64% (n = 360,000) | Q96LD8 | inhibition, % at 20 µM | recombinant SENP8, Nedd8 substrate fluorescence; in the data active = inhibition mostly above about 40%, no sharp cut-off; inactive = mostly below about 27%
SENP7 block: blocks the human protease SENP7. Q9BQF6. recombinant SENP7, Z-RLRGG-aminoluciferin luminescence, 40 min. inhibition, % at 5 µM. actives 1.5% (n = 330,000);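 active = inhibition above about 50% at the single test dose, limit read from the data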;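 also: plate controls were DMSO with enzyme for no effect and no enzyme buffer wells for full effect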
Target sequence (Q9BQF6 706-1050 limits assumed): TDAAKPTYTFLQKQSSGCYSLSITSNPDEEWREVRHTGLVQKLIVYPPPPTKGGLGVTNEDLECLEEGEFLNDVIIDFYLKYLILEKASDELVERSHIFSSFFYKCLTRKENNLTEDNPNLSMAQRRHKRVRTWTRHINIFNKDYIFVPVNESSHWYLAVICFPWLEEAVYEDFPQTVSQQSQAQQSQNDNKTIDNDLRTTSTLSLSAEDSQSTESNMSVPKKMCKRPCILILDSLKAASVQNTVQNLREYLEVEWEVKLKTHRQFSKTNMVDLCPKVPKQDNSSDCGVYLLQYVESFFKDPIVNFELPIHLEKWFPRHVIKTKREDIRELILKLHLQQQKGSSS
SENP8 block-2: inhibitors of human SENP8 protease; Q96LD8; purified SENP8, Z-RLRGG-aminoluciferin cleavage, luminescence; inhibition, % at 10 µM; actives 1.2% (n = 330,000); in the data active = inhibition above about 50%
HSP90 inh: HSP90 refolding inhibition in rabbit reticulocyte lysate; luciferase refolding luminescence, 3 h; actives 0.91% (n = 290,000); AID 1789; inhibition, % at 5.6 µM;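 active = inhibition above the screen-wide mean plus 3 SD, computed separately per campaign, cut at about 16% in these data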;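 also: 0% = DMSO wells and 100% = 60 µM geldanamycin wells; inhibitors lower the luminescence because luciferase stays unfolded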
SENP6 inh: SENP6 protease inhibition; Q9GZR1; Recombinant SENP6 catalytic domain, aminoluciferin luminescence; inhibition, % at 10 µM; actives 1.8% (n = 330,000); AID 2599;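 active = inhibition above about 50% at the single tested dose, limit read from the data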;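 also: plate controls were DMSO wells with enzyme for no effect and DMSO wells lacking enzyme for full effect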
HSP90 inh confirm: HSP90 inhibition, confirmation assay; rabbit reticulocyte lysate, luciferase refolding luminescence, 3 h; inhibition, % at 5.9 µM; AID 1846; shares compounds with HSP90 inh; actives 64% (n = 2,300); in the data active = inhibition above about 18%;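 also: 0% = vehicle wells and 100% = reference inhibitor wells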
luciferase ctr: blocks native firefly luciferase in HSP90 counter-screen | shares compounds with HSP90 inh | inhibition, % at 5.9 µM | actives 48% (n = 2,300) | purified native firefly luciferase, luminescence | AID 1847;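 active = inhibition above the mean inhibition of all tested sample wells plus 3 SD, cut at about 10% in these data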;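 also: 0% = DMSO with luciferase and 100% = wells lacking luciferase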
* marks the source's active call; other numbers are inactive results; . = no result given. This is a sample that favours compounds with a hit; in the whole collection about 2.3% have one here.

SMILES	LGR2 inh	SENP8 block-1	SENP7 block	SENP8 block-2	HSP90 inh	SENP6 inh	HSP90 inh confirm	luciferase ctr
COc1ccc(-c2cc(C(=O)N3CCN(Cc4ccccc4)CC3)no2)cc1OC	12.1	2.2	4.7	5.4	52.3*	5.2	-1.1	-12.8
O=C(O)c1ccccc1NC(=O)c1cc2ccccc2oc1=O	5.7	7.2	23.5	11.0	23.1*	9.2	1.9	-6.4
C[C@H]1CN([C@@H](C)CO)S(=O)(=O)c2ccc(-c3cccc(C#N)c3)cc2O[C@@H]1CN(C)C(=O)Nc1cc(F)ccc1F	-6.6	.	.	.	.	.	.	.
CCOC(=O)N1CCN(C(=O)c2ccc3nc(N4CCCCC4)sc3c2)CC1	.	14.0	4.3	2.9	21.9*	5.7	23.2*	-6.3
COC1=C/C(=C/c2c(O)c(C#N)c3ccccn23)C=CC1=O	-70.3	-297.5	7.2	-1.6	26.1*	8.9	0.1	-0.8
COc1cccc(N2CCN(C(=O)c3ccc4nc(N5CCC(C)CC5)sc4c3)CC2)c1	-113.6	.	1.3	2.9	74.2*	5.3	75.7*	54.1*
C[C@H](CO)N1C[C@H](C)[C@H](CN(C)C(=O)Nc2cccc3ccccc23)Oc2ccc(NC(=O)CCCN(C)C)cc2C1=O	5.7	.	.	.	.	.	.	.
COC(=O)c1ccc(N=NNc2ccccc2)cc1	-21.7	23.6	-1.0	-12.1	28.4*	-5.8	46.8*	-11.5
CC(NC(=O)CNC(=O)C1CCCCC1)c1ccc(S(N)(=O)=O)cc1 (stereo not drawn)	-3.4	11.8	1.9	-10.1	31.8*	-5.8	-1.1	0.3
CN(C)c1ncccc1-c1nc2ccccc2s1	-9.9	-392.0	-2.4	-9.5	1.3	-6.0	.	.
C[C@@H]1CN([C@H](C)CO)C(=O)c2cc(NC(=O)NC3CCCCC3)ccc2O[C@H]1CN(C)C	-4.0	.	.	.	.	.	.	.
Cc1ccc(Cn2ncc(Cl)c(Cl)c2=O)cc1	-9.6	6.5	2.1	0.9	1.3	-14.9	.	.
Cc1ccc(-c2noc(CCC(=O)NCc3ccco3)n2)cc1	.	6.2	7.3	-6.5	24.4*	-4.9	-2.3	-13.7
CS(=O)(=O)Nc1ccc2c(c1)[C@@H]1C[C@H](CC(=O)N3CCCCC3)O[C@@H](CO)[C@@H]1O2	-6.1	.	.	.	.	.	.	.
COc1ccc2c(-c3cc4ccc(OCc5ccc(F)cc5)cc4oc3=O)cc(=O)oc2c1	.	-424.5	.	.	4.0	.	.	.
Cc1ccc(C(=O)NCc2ccc(N3CCN(C)CC3)cc2)cc1C	11.6	7.3	2.6	-3.5	21.9*	15.7	0.5	-8.9
COc1ccc(/C(C)=N/NC(=O)Cn2nc([N+](=O)[O-])cc2C)cc1	-6.3	7.2	11.8	-6.8	30.1*	-9.2	-1.4	-7.5
COc1ccccc1C(=O)NC(=S)Nc1cccnc1Cl	84.2*	12.4	3.7	6.9	54.6*	15.8	22.8*	11.5*
CSCCC(NC(N)=O)C(=O)Nc1ccc(C)cc1 (stereo not drawn)	.	1.3	8.8	-2.0	1.0	-11.4	.	.
CCN1CCN(Cc2ccc(NC(=O)c3ccc(C)c(NC(=O)c4cccc(-c5cn[nH]c(=O)c5)c4)c3)cc2C(F)(F)F)CC1	.	-25.9	2.0	-0.1	19.5*	-21.1	18.7*	-7.9
COc1ccc(C(=O)O)cc1S(=O)(=O)N1CCN(c2ccccn2)CC1	-11.9	5.8	6.0	-6.1	17.3*	-3.8	-6.6	-13.1
C[C@@H]1CCCCO[C@@H](CN(C)Cc2ccccc2)[C@@H](C)CN([C@H](C)CO)C(=O)c2cc(NC(=O)c3ccncc3)ccc2O1	-2.1	.	.	.	.	.	.	.
COc1cccc(C(=O)Nc2ccc(N3CCN(S(C)(=O)=O)CC3)cc2)c1	.	6.4	-6.9	-2.5	17.5*	-17.3	-7.7	-18.5
CSc1nc2ccc(NC(=O)c3ccco3)cc2s1	-65.6	0.3	10.1	-4.6	2.9	4.6	.	.
CCOC(=O)c1sc(=NC(=O)c2ccc(C)c(C)c2)n(C)c1C	-87.7	-362.7	-3.8	6.8	-1.1	-1.1	.	.
CN1CCN(c2ccc(NC(=O)c3ccc4ccccc4c3)cc2)CC1	39.8	16.9	-3.7	-7.0	24.9*	8.8	30.9*	28.5*
COc1cccc(N=c2oc3ccccc3cc2-c2nc3ccccc3[nH]2)c1	.	-352.0	-8.1	4.9	24.1*	-1.0	-1.7	-12.9
